In paper PMC11006913:

Target: NKX3-2 (Homo sapiens, UniProt P78367 192-278, P234S)
Experiment: PBM; 200 nM protein, PBS
Settings: dsDNA, one strand shown

Chain of NKX3-2 (Homo sapiens, UniProt P78367 192-278, P234S) (P78367 192-278 P234S): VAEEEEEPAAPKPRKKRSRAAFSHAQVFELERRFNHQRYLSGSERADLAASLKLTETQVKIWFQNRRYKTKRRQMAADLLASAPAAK

Sequence	binding signal
AGCATTCC	10.4 upbm affinity estimate (log intensity, higher = more binding, comparable within an allelic series)
AACGTGGC	10.5 upbm affinity estimate (log intensity, higher = more binding, comparable within an allelic series)
GCACCCAA	10.6 upbm affinity estimate (log intensity, higher = more binding, comparable within an allelic series)
CGCCAGCC	10.7 upbm affinity estimate (log intensity, higher = more binding, comparable within an allelic series)
ACCAGGCT	10.6 upbm affinity estimate (log intensity, higher = more binding, comparable within an allelic series)
CGGTTGAC	10.5 upbm affinity estimate (log intensity, higher = more binding, comparable within an allelic series)
GGTTGAAC	10.6 upbm affinity estimate (log intensity, higher = more binding, comparable within an allelic series)
CGCGGCCG	10.2 upbm affinity estimate (log intensity, higher = more binding, comparable within an allelic series)
GGCTCCCC	10.6 upbm affinity estimate (log intensity, higher = more binding, comparable within an allelic series)
CCTGGCCG	10.5 upbm affinity estimate (log intensity, higher = more binding, comparable within an allelic series)
AATGCGGT	10.7 upbm affinity estimate (log intensity, higher = more binding, comparable within an allelic series)
CCAGGTTA	10.6 upbm affinity estimate (log intensity, higher = more binding, comparable within an allelic series)
CAAGTGCG	12.2 upbm affinity estimate (log intensity, higher = more binding, comparable within an allelic series)
AAGTGGGA	12.6 upbm affinity estimate (log intensity, higher = more binding, comparable within an allelic series)
CAGGTAGC	10.7 upbm affinity estimate (log intensity, higher = more binding, comparable within an allelic series)
AGCACTTC	12.4 upbm affinity estimate (log intensity, higher = more binding, comparable within an allelic series)
AAGGAGTG	11.9 upbm affinity estimate (log intensity, higher = more binding, comparable within an allelic series)
GAGTGACA	11.4 upbm affinity estimate (log intensity, higher = more binding, comparable within an allelic series)
AAACCGCG	10.5 upbm affinity estimate (log intensity, higher = more binding, comparable within an allelic series)
CACTCTCG	11.9 upbm affinity estimate (log intensity, higher = more binding, comparable within an allelic series)

Sequence	binding signal
CCACTCAG	12.6 upbm affinity estimate (log intensity, higher = more binding, comparable within an allelic series)
ACCGCTGG	10.5 upbm affinity estimate (log intensity, higher = more binding, comparable within an allelic series)
ATGCCGAC	10.6 upbm affinity estimate (log intensity, higher = more binding, comparable within an allelic series)
AAGCCGCC	10.7 upbm affinity estimate (log intensity, higher = more binding, comparable within an allelic series)
ACTTACTG	11.6 upbm affinity estimate (log intensity, higher = more binding, comparable within an allelic series)
ACGGGACG	10.4 upbm affinity estimate (log intensity, higher = more binding, comparable within an allelic series)
CAAAGAGG	11.9 upbm affinity estimate (log intensity, higher = more binding, comparable within an allelic series)
GCCGGCGC	10.3 upbm affinity estimate (log intensity, higher = more binding, comparable within an allelic series)
CACGGGCA	10.5 upbm affinity estimate (log intensity, higher = more binding, comparable within an allelic series)
ATCCCGCC	10.7 upbm affinity estimate (log intensity, higher = more binding, comparable within an allelic series)
TCTGGGCA	10.6 upbm affinity estimate (log intensity, higher = more binding, comparable within an allelic series)
AGTGGTCC	11.9 upbm affinity estimate (log intensity, higher = more binding, comparable within an allelic series)
CTCTTGCC	11.4 upbm affinity estimate (log intensity, higher = more binding, comparable within an allelic series)
GCCTGACC	10.6 upbm affinity estimate (log intensity, higher = more binding, comparable within an allelic series)
GAGTGCAC	12.2 upbm affinity estimate (log intensity, higher = more binding, comparable within an allelic series)
AAAAGGGT	11.5 upbm affinity estimate (log intensity, higher = more binding, comparable within an allelic series)
GCCCGGCC	10.3 upbm affinity estimate (log intensity, higher = more binding, comparable within an allelic series)
CGCGGTAC	10.8 upbm affinity estimate (log intensity, higher = more binding, comparable within an allelic series)
GACGAACC	10.6 upbm affinity estimate (log intensity, higher = more binding, comparable within an allelic series)
AAGTGACG	11.7 upbm affinity estimate (log intensity, higher = more binding, comparable within an allelic series)

Target: NKX3-2 (Homo sapiens, UniProt P78367 192-278)
Experiment: PBM; 200 nM protein, PBS
Settings: dsDNA, one strand shown

Chain of NKX3-2 (Homo sapiens, UniProt P78367 192-278) (P78367 192-278): as the sequence (P78367 192-278 P234S) above, with S43P counted along it

Sequence	binding signal
AGCATTCC	10.4 upbm affinity estimate (log intensity, higher = more binding, comparable within an allelic series)
AACGTGGC	10.5 upbm affinity estimate (log intensity, higher = more binding, comparable within an allelic series)
GCACCCAA	10.6 upbm affinity estimate (log intensity, higher = more binding, comparable within an allelic series)
CGCCAGCC	10.6 upbm affinity estimate (log intensity, higher = more binding, comparable within an allelic series)
ACCAGGCT	10.6 upbm affinity estimate (log intensity, higher = more binding, comparable within an allelic series)
CGGTTGAC	10.5 upbm affinity estimate (log intensity, higher = more binding, comparable within an allelic series)
GGTTGAAC	10.6 upbm affinity estimate (log intensity, higher = more binding, comparable within an allelic series)
CGCGGCCG	10.2 upbm affinity estimate (log intensity, higher = more binding, comparable within an allelic series)
GGCTCCCC	10.6 upbm affinity estimate (log intensity, higher = more binding, comparable within an allelic series)
CCTGGCCG	10.5 upbm affinity estimate (log intensity, higher = more binding, comparable within an allelic series)
AATGCGGT	10.8 upbm affinity estimate (log intensity, higher = more binding, comparable within an allelic series)
CCAGGTTA	10.8 upbm affinity estimate (log intensity, higher = more binding, comparable within an allelic series)
CAAGTGCG	12.3 upbm affinity estimate (log intensity, higher = more binding, comparable within an allelic series)
AAGTGGGA	12.6 upbm affinity estimate (log intensity, higher = more binding, comparable within an allelic series)
CAGGTAGC	10.7 upbm affinity estimate (log intensity, higher = more binding, comparable within an allelic series)
AGCACTTC	12.4 upbm affinity estimate (log intensity, higher = more binding, comparable within an allelic series)
AAGGAGTG	12 upbm affinity estimate (log intensity, higher = more binding, comparable within an allelic series)
GAGTGACA	11.5 upbm affinity estimate (log intensity, higher = more binding, comparable within an allelic series)
AAACCGCG	10.5 upbm affinity estimate (log intensity, higher = more binding, comparable within an allelic series)
CACTCTCG	12 upbm affinity estimate (log intensity, higher = more binding, comparable within an allelic series)

Sequence	binding signal
CCACTCAG	12.7 upbm affinity estimate (log intensity, higher = more binding, comparable within an allelic series)
ACCGCTGG	10.5 upbm affinity estimate (log intensity, higher = more binding, comparable within an allelic series)
ATGCCGAC	10.6 upbm affinity estimate (log intensity, higher = more binding, comparable within an allelic series)
AAGCCGCC	10.7 upbm affinity estimate (log intensity, higher = more binding, comparable within an allelic series)
ACTTACTG	11.7 upbm affinity estimate (log intensity, higher = more binding, comparable within an allelic series)
ACGGGACG	10.4 upbm affinity estimate (log intensity, higher = more binding, comparable within an allelic series)
CAAAGAGG	12 upbm affinity estimate (log intensity, higher = more binding, comparable within an allelic series)
GCCGGCGC	10.3 upbm affinity estimate (log intensity, higher = more binding, comparable within an allelic series)
CACGGGCA	10.6 upbm affinity estimate (log intensity, higher = more binding, comparable within an allelic series)
ATCCCGCC	10.7 upbm affinity estimate (log intensity, higher = more binding, comparable within an allelic series)
TCTGGGCA	10.6 upbm affinity estimate (log intensity, higher = more binding, comparable within an allelic series)
AGTGGTCC	11.9 upbm affinity estimate (log intensity, higher = more binding, comparable within an allelic series)
CTCTTGCC	11.5 upbm affinity estimate (log intensity, higher = more binding, comparable within an allelic series)
GCCTGACC	10.6 upbm affinity estimate (log intensity, higher = more binding, comparable within an allelic series)
GAGTGCAC	12.4 upbm affinity estimate (log intensity, higher = more binding, comparable within an allelic series)
AAAAGGGT	11.6 upbm affinity estimate (log intensity, higher = more binding, comparable within an allelic series)
GCCCGGCC	10.2 upbm affinity estimate (log intensity, higher = more binding, comparable within an allelic series)
CGCGGTAC	10.8 upbm affinity estimate (log intensity, higher = more binding, comparable within an allelic series)
GACGAACC	10.5 upbm affinity estimate (log intensity, higher = more binding, comparable within an allelic series)
AAGTGACG	11.9 upbm affinity estimate (log intensity, higher = more binding, comparable within an allelic series)
